Reference: PMC12136788
Positions count from the first letter of the chain named. In all, about 5,800 sequences were measured (“enrichment r”: median about 0.54, highest 2% from about 16 on). Many of the other results were omitted from the sample, so the highest values are more common in it than they were.

B1: chr4:25747873:25747886:-|3pUTR|ENSG00000091490|msi1_unk|FALSE|overlapping (ssRNA)
RNA: GGGAGUUCUACAGUCCGACGAUCUAGCAGUUAUAAGGCACCUUGAAAUAAAUUGUUUGUGCCUGGAAAUGCAGGGAGGGCAAUAGCUUUGUAAAUUGGUUUACAUUUUUCUCCUUGAAUUUUUCUAGGGUCCUAGUGCUUCCGCAACAGAGGAUUGAGCAUCA
B2: ENSG00000107863:be:win_3601|CDS|ENSG00000107863|bound_else_gene|NA|bound_elsewhere_windowed (ssRNA)
RNA: GGGAGUUCUACAGUCCGACGAUCAAGGGAAUGGCUGAUAUUGAUAUACAAGAUGAUAAAUGGCGAGAUUUGAAUGUGAUAAGCAGUUUACUAAAAUCCUUCUUCAGAAAACUCCCUGAGCCUCUCUUCACAAAUGAUAAAUAUCAACAGAGGAUUGAGCAUCA
B3: chr6:52502144:52502313:-|3pUTR|ENSG00000065308|msi1|total|mutant (ssRNA)
RNA: GGGAGUUCUACAGUCCGACGAUCUCAGCCAUUCACAAGCAUUCAAAACCAAACCAAACAGCAGUUCAUAUACCUGCCUGAGACCGGCUGGUCCUCACCUCCAGAGCCAGCCAGCCCCGUCAGGGGCCAAACUUACUACCUUGACAACAGAGGAUUGAGCAUCA
B4: chr10:119917856:119917957:+|CDS|ENSG00000107651|unk|total|mutant (ssRNA)
RNA: GGGAGUUCUACAGUCCGACGAUCUAAGAAAAUCACUUUGCCAAGUAUUGGUCGAUUUCGUCACUUUACCAAUGAAACUUUGCCCGAUAUUUUAUUUUAUAACAGCCCCACCUACUGUCAGACAAUUGUGGAAAAAGCCGGAAUCAACAGAGGAUUGAGCAUCA
B5: chr1:150220393:150220494:-|3pUTR|ENSG00000143401|msi1_unk|FALSE|overlapping (ssRNA)
RNA: GGGAGUUCUACAGUCCGACGAUCAUUGUAUGUAGAGAAAAAUUUUCAUUGACUCCCAUUGUGGAAUUCCCUAGCAAUUUAUUUAGACUUAAUUUUUUAAAUUCAAGCUUACUGUAUUAGUCAUUUUUAGCCCAUAAUUAAAACCAACAGAGGAUUGAGCAUCA
B6: ENSG00000198856:stop:overlap|stop_codon|ENSG00000198856|stop_codon|NA|stop_codon (ssRNA)
RNA: GGGAGUUCUACAGUCCGACGAUCUGAGUUUUUUCAUGGCUAGAGUAUUCAUGAGAAUGAAACUGCCGGGCUAUCUGAUGGGUUAGAGUGCCUUUGAGAAGAAAUCAGUGGAUACUGGAUUUGCUCCUGUCAAUGAAGUUUUAACAACAGAGGAUUGAGCAUCA
B7: chr12:98549999:98550103:+|3pUTR|ENSG00000120802|unk|FALSE|unique (ssRNA)
RNA: GGGAGUUCUACAGUCCGACGAUCUGUUUCCCAUACUGUUUUCAGCCUUUUGUUUAUAAUUAGAAAUUGUGAGAAGCUUCAUUUAGUGUUUAAAAAUGUGGGGAGAUAAAUCAGACUUAACAUGUAUGUAAGAUCAAUUCACUUCAACAGAGGAUUGAGCAUCA
B8: chr2:167954955:167954998:-|3pUTR|ENSG00000198648|msi1_unk|FALSE|overlapping (ssRNA)
RNA: GGGAGUUCUACAGUCCGACGAUCGUUGUAUUUAGAAAUUAAUAUACUUAUAAAAUUAAGAUUUAUUAGCCAAACUUGAAUUCUAGUUUUAAAACUGACUGUGAAUUUUAUUUUUCAUAUAUUUAUGCAUUACACACCUUAGCUCAACAGAGGAUUGAGCAUCA
B9: chr12:104760787:104760888:+|3pUTR|ENSG00000171310|unk|total|mutant (ssRNA)
RNA: GGGAGUUCUACAGUCCGACGAUCUUCUUUUCUAAUGGCAUUGAAACUUUAAAAAAAAUGGAUUCAACUGUUUUUGCAGAAUGCCGAAAGUAUUCUGUGUCCUUGGUUAAAGAAAUCCACUUGUGAAGUGUGCCUGGAAAAUGACAACAGAGGAUUGAGCAUCA
B10: chr12:98549999:98550103:+|3pUTR|ENSG00000120802|unk|total|mutant (ssRNA)
RNA: B7 RNA with U60C, A61C, U83C, A84C
B11: ENSG00000064393:stop:overlap|stop_codon|ENSG00000064393|stop_codon|NA|stop_codon (ssRNA)
RNA: GGGAGUUCUACAGUCCGACGAUCUCUCCCUGGAGAGUGGUUUUCCUGCUUUUCUGCUGCUAGAAAUGUUGCUGUAUGGGAGCUAGUACAAUAGAAAGUGCCCAGUGACUGCAGGCGACCCUUACCGAGGAUUUUAUUCAAGUACAACAGAGGAUUGAGCAUCA
B12: chr12:909583:909684:+|3pUTR|ENSG00000060237|unk|FALSE|bound_elsewhere (ssRNA)
RNA: GGGAGUUCUACAGUCCGACGAUCUAGCUCUGUCCUUUACUUAUUGAGACACUUUAACUUUUUCCUUUGUAUUUCCAUUGUAUUAGAUAAAUAAAUGUGAAUGUAAAAUUGUAUAAAUUACUGUACUUGAAUACUUCUGUUUCCCAACAGAGGAUUGAGCAUCA
B13: chr8:100287602:100287712:-|CDS|ENSG00000034677|unk|total|mutant (ssRNA)
RNA: GGGAGUUCUACAGUCCGACGAUCUGUGUGGAUUGCUUACGACAAUAUUUAAGGACCGAAAUCUCUGAAAGCAGAGUUAAUAUCCGUUGCCCAGAAUGUACUGAACGGUUUAAUCCCCAUGAUAUUCGCUUGAUAUUAAGUGAUCAACAGAGGAUUGAGCAUCA
B14: chr12:104760787:104760888:+|3pUTR|ENSG00000171310|unk|FALSE|unique (ssRNA)
RNA: B9 RNA with C83U, C84A
B15: chr8:100287602:100287712:-|CDS|ENSG00000034677|unk|FALSE|unique (ssRNA)
RNA: B13 RNA with C55U, C56A, C83U, C84A
B16: chr1:150220393:150220494:-|3pUTR|ENSG00000143401|msi1_unk|total|mutant (ssRNA)
RNA: B5 RNA with U32C, A33C, U71C, A72C, U83C, A84C, U117C, A118C, U127C, A128C

Each binder was assayed against MSI1 full-length (mouse, UniProt Q61474 1-362) (assay: nsRBNS (natural sequence RNA bind-n-seq); RBNS binding buffer (assumed for nsRBNS): 25 mM Tris pH 7.5, 150 mM KCl, 3 mM MgCl2, 0.01% Triton X-100, 500 ug/ml BSA, 20 U/ml SUPERase-In, 4 C; UNK is unkempt and MSI1 is Musashi-1; names of the RNAs are library labels; protein concentration not given here; high values mean tight binding).
Chain of MSI1 full-length (Q61474 whole entry): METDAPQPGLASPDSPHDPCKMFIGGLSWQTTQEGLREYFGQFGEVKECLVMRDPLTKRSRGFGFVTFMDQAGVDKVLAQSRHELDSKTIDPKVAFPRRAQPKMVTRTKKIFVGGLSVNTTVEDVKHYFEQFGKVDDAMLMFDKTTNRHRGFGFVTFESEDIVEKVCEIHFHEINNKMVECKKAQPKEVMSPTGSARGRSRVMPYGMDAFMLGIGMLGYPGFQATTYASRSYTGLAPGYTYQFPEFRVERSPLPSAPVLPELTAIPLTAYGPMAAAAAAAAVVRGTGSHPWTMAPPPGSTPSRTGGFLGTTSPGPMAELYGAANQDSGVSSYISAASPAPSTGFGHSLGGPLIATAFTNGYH

Row | Binder | binding signal
1 | B1 | 1.14 enrichment R
2 | B2 | 0.64 enrichment R
3 | B3 | 0.877 enrichment R
4 | B4 | 0.52 enrichment R
5 | B5 | 61.8 enrichment R
6 | B6 | 16.4 enrichment R
7 | B7 | 27.3 enrichment R
8 | B8 | 9.9 enrichment R
9 | B9 | 0.231 enrichment R
10 | B10 | 0.426 enrichment R
11 | B11 | 0.605 enrichment R
12 | B12 | 13.1 enrichment R
13 | B13 | 0.307 enrichment R
14 | B14 | 0.433 enrichment R
15 | B15 | 22.4 enrichment R
16 | B16 | 2.27 enrichment R
